# PubChem BioAssay AID1159580 (chemical genetic matrix, 2015)
# The whole screen tested about 5,500 compounds, of which about 2,000 (36%) were called active. Not shown: some 18% with an inconclusive outcome. This is one part of the list. Values without a mark were called inactive. Rule as the data show it: active = normalized growth mostly below about 0.91 (no sharp cut-off); inconclusive = no clear call, values can overlap the other calls; inactive = mostly above about 0.92.
# Assay: chemical genetic growth profiling, strain panel (AID 1159580);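 also: tested at 20 µM; growth read once vehicle control cultures reached saturation at 30 °C; 1 = growth at the plate median or of vehicle wells; lower values mean less growth of the strain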
# Conditions: growth OD
smiles,measurement,setting,value
O=C(O)CN(CC(=O)O)Cc1cc2c(-c3ccccc3C(=O)O)c3cc(CN(CC(=O)O)CC(=O)O)c(=O)cc-3oc2cc1O,normalized growth,"S. cerevisiae deletion strains, locus YJR043C, strain POL32, stronger effect = lower value",1.01
same,normalized growth,"S. cerevisiae deletion strains, locus YJR075W, strain HOC1, stronger effect = lower value",1.03
same,normalized growth,"S. cerevisiae deletion strains, locus YKL009W, strain mrt4, stronger effect = lower value",1.02
same,normalized growth,"S. cerevisiae deletion strains, locus YKL068W, stronger effect = lower value",1.01
same,normalized growth,"S. cerevisiae deletion strains, locus YKL085W, strain MDH1 (second series), stronger effect = lower value",1.01
same,normalized growth,"S. cerevisiae deletion strains, locus YKL085W, strain MDH1, stronger effect = lower value",1.01
same,normalized growth,"S. cerevisiae deletion strains, locus YKL160W, strain elf1, stronger effect = lower value",0.96
same,normalized growth,"S. cerevisiae deletion strains, locus YKL190W, strain CNB1, stronger effect = lower value",1.01
same,normalized growth,"S. cerevisiae deletion strains, locus YKR001C, strain vps1, stronger effect = lower value",1.02
same,normalized growth,"S. cerevisiae deletion strains, locus YKR026C, strain gcn3, stronger effect = lower value",0.986
same,normalized growth,"S. cerevisiae deletion strains, locus YKR091W, strain srl3, stronger effect = lower value",0.965
same,normalized growth,"S. cerevisiae deletion strains, locus YLL001W, strain dnm1, stronger effect = lower value",0.984
same,normalized growth,"S. cerevisiae deletion strains, locus YLL026W, stronger effect = lower value",0.987
same,normalized growth,"S. cerevisiae deletion strains, locus YLL041C, strain sdh2, stronger effect = lower value",0.974
same,normalized growth,"S. cerevisiae deletion strains, locus YLR027C, strain aat2, stronger effect = lower value",0.969
same,normalized growth,"S. cerevisiae deletion strains, locus YLR039C, strain RIC1, stronger effect = lower value",1.05
same,normalized growth,"S. cerevisiae deletion strains, locus YLR058C, strain SHM2, stronger effect = lower value",1
same,normalized growth,"S. cerevisiae deletion strains, locus YLR102C, strain apc9, stronger effect = lower value",1.03
same,normalized growth,"S. cerevisiae deletion strains, locus YLR221C, strain rsa3, stronger effect = lower value",0.984
same,normalized growth,"S. cerevisiae deletion strains, locus YLR258W, strain gsy2, stronger effect = lower value",0.967
same,normalized growth,"S. cerevisiae deletion strains, locus YLR262C, strain YPT6 (second series), stronger effect = lower value",0.817 (active)
same,normalized growth,"S. cerevisiae deletion strains, locus YLR262C, strain YPT6, stronger effect = lower value",1.06
same,normalized growth,"S. cerevisiae deletion strains, locus YLR268W, strain sec22, stronger effect = lower value",1.01
same,normalized growth,"S. cerevisiae deletion strains, locus YLR320W, strain mms22, stronger effect = lower value",0.973
same,normalized growth,"S. cerevisiae deletion strains, locus YLR330W, strain CHS5, stronger effect = lower value",1.01
same,normalized growth,"S. cerevisiae deletion strains, locus YLR342W, strain FKS1 (second series), stronger effect = lower value",1
same,normalized growth,"S. cerevisiae deletion strains, locus YLR342W, strain FKS1, stronger effect = lower value",0.964
same,normalized growth,"S. cerevisiae deletion strains, locus YLR357W, strain rsc2, stronger effect = lower value",0.896
same,normalized growth,"S. cerevisiae deletion strains, locus YLR370C, strain arc18, stronger effect = lower value",0.964
same,normalized growth,"S. cerevisiae deletion strains, locus YLR371W, strain rom2, stronger effect = lower value",1.02
same,normalized growth,"S. cerevisiae deletion strains, locus YLR384C, strain iki3, stronger effect = lower value",0.973
same,normalized growth,"S. cerevisiae deletion strains, locus YLR418C, strain cdc73, stronger effect = lower value",1.03
same,normalized growth,"S. cerevisiae deletion strains, locus YML016C, strain PPZ1, stronger effect = lower value",1.01
same,normalized growth,"S. cerevisiae deletion strains, locus YML032C, strain rad52, stronger effect = lower value",1.03
same,normalized growth,"S. cerevisiae deletion strains, locus YML120C, strain ndi1, stronger effect = lower value",0.968
same,normalized growth,"S. cerevisiae deletion strains, locus YML124C, strain tub3, stronger effect = lower value",1.02
same,normalized growth,"S. cerevisiae deletion strains, locus YMR058W, strain fet3, stronger effect = lower value",0.466 (active)
same,normalized growth,"S. cerevisiae deletion strains, locus YMR078C, strain ctf18, stronger effect = lower value",1.03
same,normalized growth,"S. cerevisiae deletion strains, locus YMR125W, strain sto1, stronger effect = lower value",1.01
same,normalized growth,"S. cerevisiae deletion strains, locus YMR129W, stronger effect = lower value",0.964
same,normalized growth,"S. cerevisiae deletion strains, locus YMR205C, strain PFK2, stronger effect = lower value",0.989
same,normalized growth,"S. cerevisiae deletion strains, locus YMR223W, strain ubp8, stronger effect = lower value",1
same,normalized growth,"S. cerevisiae deletion strains, locus YMR231W, strain pep5, stronger effect = lower value",0.942
same,normalized growth,"S. cerevisiae deletion strains, locus YMR263W, strain SAP30, stronger effect = lower value",1.02
same,normalized growth,"S. cerevisiae deletion strains, locus YMR307W, strain GAS1, stronger effect = lower value",0.947
same,normalized growth,"S. cerevisiae deletion strains, locus YNL067W, strain RPL9B, stronger effect = lower value",1.03
same,normalized growth,"S. cerevisiae deletion strains, locus YNL071W, strain lat1, stronger effect = lower value",0.973
same,normalized growth,"S. cerevisiae deletion strains, locus YNL128W, strain TEP1, stronger effect = lower value",0.96
same,normalized growth,"S. cerevisiae deletion strains, locus YNL153C, strain GIM3, stronger effect = lower value",0.998
same,normalized growth,"S. cerevisiae deletion strains, locus YNL209W, strain ssb2, stronger effect = lower value",0.911 (active)
same,normalized growth,"S. cerevisiae deletion strains, locus YNL233W, strain BNI4, stronger effect = lower value",0.994
same,normalized growth,"S. cerevisiae deletion strains, locus YNL248C, strain rpa49, stronger effect = lower value",1.02
same,normalized growth,"S. cerevisiae deletion strains, locus YNL250W, strain rad50, stronger effect = lower value",1.01
same,normalized growth,"S. cerevisiae deletion strains, locus YNL271C, strain bni1, stronger effect = lower value",1.01
same,normalized growth,"S. cerevisiae deletion strains, locus YNL298W, strain CLA4, stronger effect = lower value",1.04
same,normalized growth,"S. cerevisiae deletion strains, locus YNL307C, strain MCK1, stronger effect = lower value",1.03
same,normalized growth,"S. cerevisiae deletion strains, locus YNL322C, strain KRE1 (second series), stronger effect = lower value",0.967
same,normalized growth,"S. cerevisiae deletion strains, locus YNL322C, strain KRE1, stronger effect = lower value",1.01
same,normalized growth,"S. cerevisiae deletion strains, locus YNR049C, strain mso1, stronger effect = lower value",0.956
same,normalized growth,"S. cerevisiae deletion strains, locus YNR052C, strain pop2, stronger effect = lower value",1.02
same,normalized growth,"S. cerevisiae deletion strains, locus YOL006C, strain TOP1, stronger effect = lower value",1
same,normalized growth,"S. cerevisiae deletion strains, locus YOL012C, strain htz1",1.12
same,normalized growth,"S. cerevisiae deletion strains, locus YOL147C, strain pex11, stronger effect = lower value",1.02
same,normalized growth,"S. cerevisiae deletion strains, locus YOR001W, strain rrp6, stronger effect = lower value",0.939
same,normalized growth,"S. cerevisiae deletion strains, locus YOR061W, strain CKA2, stronger effect = lower value",1
same,normalized growth,"S. cerevisiae deletion strains, locus YOR069W, strain VPS5, stronger effect = lower value",1.01
same,normalized growth,"S. cerevisiae deletion strains, locus YOR070C, strain gyp1, stronger effect = lower value",0.986
same,normalized growth,"S. cerevisiae deletion strains, locus YOR080W, strain dia2, stronger effect = lower value",0.947
same,normalized growth,"S. cerevisiae deletion strains, locus YOR083W, strain WHI5, stronger effect = lower value",0.958
same,normalized growth,"S. cerevisiae deletion strains, locus YOR106W, strain vam3, stronger effect = lower value",0.773 (active)
same,normalized growth,"S. cerevisiae deletion strains, locus YOR136W, strain idh2, stronger effect = lower value",1.02
same,normalized growth,"S. cerevisiae deletion strains, locus YOR144C, strain elg1, stronger effect = lower value",1.02
same,normalized growth,"S. cerevisiae deletion strains, locus YOR184W, strain ser1, stronger effect = lower value",1.03
same,normalized growth,"S. cerevisiae deletion strains, locus YOR265W, strain rbl2, stronger effect = lower value",0.984
same,normalized growth,"S. cerevisiae deletion strains, locus YOR270C, strain vph1, stronger effect = lower value",0.764 (active)
same,normalized growth,"S. cerevisiae deletion strains, locus YOR290C, strain snf2, stronger effect = lower value",0.904
same,normalized growth,"S. cerevisiae deletion strains, locus YOR316C, strain cot1, stronger effect = lower value",1.02
same,normalized growth,"S. cerevisiae deletion strains, locus YPL051W, strain arl3, stronger effect = lower value",0.867 (active)
same,normalized growth,"S. cerevisiae deletion strains, locus YPL055C, strain LGE1, stronger effect = lower value",0.974
same,normalized growth,"S. cerevisiae deletion strains, locus YPL078C, strain atp4, stronger effect = lower value",0.939
same,normalized growth,"S. cerevisiae deletion strains, locus YPL106C, strain sse1, stronger effect = lower value",0.87
same,normalized growth,"S. cerevisiae deletion strains, locus YPL240C, strain hsp82, stronger effect = lower value",0.971
same,normalized growth,"S. cerevisiae deletion strains, locus YPL241C, strain CIN2, stronger effect = lower value",0.987
same,normalized growth,"S. cerevisiae deletion strains, locus YPR119W, strain clb2, stronger effect = lower value",1.02
same,normalized growth,"S. cerevisiae deletion strains, locus YPR141C, strain kar3, stronger effect = lower value",1.02
same,normalized growth,"S. cerevisiae deletion strains, locus YPR163C, strain tif3, stronger effect = lower value",1.01
same,normalized growth,"S. cerevisiae deletion strains, locus YPR167C, strain met16, stronger effect = lower value",1.03
same,normalized growth,"S. cerevisiae deletion strains, strain wtn01, stronger effect = lower value",1.01
same,normalized growth,"S. cerevisiae strains, strain wild type, stronger effect = lower value",0.999
